The campaign covered roughly 45,000 compounds. About 65 (0.1%) were called active. The call rests on the fitted dose curve; in most records, active means well fitted activation curve with a large enough effect; inconclusive means small, poorly fitted or top-dose-only effect; inactive means no such curve, though single readings can be large or run the other way. The entries come from a sample that favours actives as a whole.
The compounds below were run against Galactocerebrosidase (Homo sapiens) (UniProt P54803) (assay: A Novel Cell-Based Assay to Identify Small Molecules for B -Galactocerebrosidase). Conditions: 145M-Twi-hGALC-G270D cells (Twitcher mouse brain line with human GALC G270D), HMU-beta-Gal fluorescence, 48 h; series mostly up to 57.5 µM.
Text: Lysosomal storage diseases (LSDs) are caused by genetic mutations in genes encoding proteins important for normal lysosomal function. Globoid cell leukodystrophy (GLD), mostly known as Krabbe disease, is a prototype of the neurological LSDs caused by deficiency of beta-galactocerebrosidase (GALC). In brain specimens of GLD patients, psychosine levels are substantially elevated. At elevated concentrations, psychosine becomes cytotoxic to neuronal cells, particularly to oligodendrocytes (OLG), neural cells responsible for myelin formation. Therefore, the biochemical disturbances in GLD are manifested by different degrees of brain demyelination resulting in a broad spectrum of neurological manifestations. Most of the FDA-approved therapies are based on enzyme replacement therapeutic (ERT) agents, which treat non-neurological symptoms of Gaucher disease, Fabry disease, few mucopolysaccharidoses and Pompe disease. Unfortunately, in GLD, a primarily neurological LSD, ERT agents, as large molecular weight molecules unable to cross the blood-brain barrier, which makes this an inefficacious therapeutic approach. In GLD, increasing the residual GALC activity just above the critical threshold (~10% of wild type enzymatic activity), the cytotoxic levels of psychosine will be reduced, avoiding the OLGs apoptosis and the subsequent demyelination process. This will translate in disease stabilization and amelioration of GLD patient symptoms.
A cell-based assay in 1,536-well plate format was developed to implement a quantitative high-throughput screening (qHTS) assay using GLD-disease relevant cells to identify small molecules that produce enhancements of the residual enzymatic activity levels of mutants GALC found and prevalent in GLD patients. Compounds that are active may therefore have some therapeutic application for GLD. After the treatment of live cells for a determined period, using a fluorescent GALC specific substrate, the mutant residual GALC activity is measured. This cell-based qTHS assay was used to screen part of the MLPCN library for small molecule able to increase the mutant GALC enzymatic activity. In this assay, increased fluorescent signal corresponds to enhanced levels of mutant GALC residual enzymatic activity. Activation is the desired outcome for this assay.
NIH Chemical Genomics Center [NCGC]
NIH Molecular Libraries Probe Centers Network [MLPCN]
Assay Submitter (PI): Gustavo Maegawa MD,PhD, University of Florida, Gainesville, FL
2)#Two cell lines were established for the assay: 145M-Twi-hGALC-G270D (brain-derived Twitcher cell line stably expressing human GALC-G270D) and 145M-Twi-hGALC-WT (same 145M-Twi stably expressing human GALC wild type). The Twitcher is the murine C57B/6 model for GLD with naturally occurring homozygous nonsense GALC mutation. The 145M-Twi cell line was established at Maegawa lab (Ribbens J et al 2014).
a.#Media: DMEM/F12 (1:1) with 10% fetal bovine-serum (FBS) with penicillin/streptomycin (PS-1X - 100 I.U./mL of penicillin+100 ug/mL of streptomycin).
b.#The 6-Hexadecanoylamino-4-methylumbelliferyl-b-D-galactoside (HMU-B-gal) substrate was prepared as per Wiederschain et al 1992. Using 20-mL borosilicate tubes, 2.20 mg of HMU-b-Gal was added in each tube to prepare substrate-film with a final air-nitrogen stream evaporation to remove all diluent solvents.
c.#The HMUb-Gal substrate buffer consists of 0.2 M Na2HPO4 (sodium phosphate dibasic)/ 0.1 M Citric Acid with the pH adjusted to 5.2 using HCl. Sodium Azide at 0.02% and Sodium Taurocholate (NaTC) at 1 mg/mL were added to this substrate buffer.
d.#The HMU-b-Gal stopping buffer consist of 0.5 M NaHCO3 (sodium bicarbonate) /0.5 M Na2CO3 (sodium carbonate). […] Triton X-100 at 0.25% was added.
4)#Preparation of HMU-b-Gal substrate tubes
Adding 18.6 mL of the HMUb-Gal substrate buffer to each 20-mL tube (2.20 mg of HMU-b-Gal) will reach a concentration of 0.2 mM. Vortex well the tube until the solution is fully homogenized (clear cloudy solution). […]
Further: nearly all actives have a fitted effect of over 65% in size.

Sequence of Galactocerebrosidase (Homo sapiens) (P54803 whole entry G286D): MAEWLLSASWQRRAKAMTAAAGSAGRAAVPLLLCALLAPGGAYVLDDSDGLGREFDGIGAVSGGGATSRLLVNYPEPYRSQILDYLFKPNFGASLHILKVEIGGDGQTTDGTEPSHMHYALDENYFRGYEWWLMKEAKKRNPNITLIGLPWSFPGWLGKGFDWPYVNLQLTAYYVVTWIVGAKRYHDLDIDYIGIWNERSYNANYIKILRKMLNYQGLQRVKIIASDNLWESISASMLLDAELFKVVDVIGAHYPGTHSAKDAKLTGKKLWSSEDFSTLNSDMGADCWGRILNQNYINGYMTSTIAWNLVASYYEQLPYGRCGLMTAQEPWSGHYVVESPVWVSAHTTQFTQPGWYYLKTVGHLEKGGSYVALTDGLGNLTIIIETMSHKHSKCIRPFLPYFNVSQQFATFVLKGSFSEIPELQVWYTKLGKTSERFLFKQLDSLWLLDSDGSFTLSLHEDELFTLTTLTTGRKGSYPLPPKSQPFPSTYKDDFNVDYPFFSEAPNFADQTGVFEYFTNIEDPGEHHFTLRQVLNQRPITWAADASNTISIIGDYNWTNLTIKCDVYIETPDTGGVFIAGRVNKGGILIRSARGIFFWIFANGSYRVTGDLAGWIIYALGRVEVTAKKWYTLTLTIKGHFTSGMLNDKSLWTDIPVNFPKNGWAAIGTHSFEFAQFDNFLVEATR

Potency, inactive:
CCc1ccc(NC(=O)CCS(=O)(=O)c2cc3c(cc2Cl)NC(=O)CO3)cc1
COc1cccc(CN2CCc3nc(SCC(=O)Nc4ccccc4)[nH]c(=O)c3C2)c1
Cc1ccccc1-c1nc(CS(=O)(=O)CC(=O)Nc2cc(Cl)cc(Cl)c2)c(C)o1
CCc1nnc(SCC(=O)Nc2cc(OC)ccc2OC)nc1CC
O=C(NCCCO)c1nn(-c2ccc(Cl)cc2)nc1CO
Cn1nnc2c(N3CCN(c4ccccc4)CC3)ncnc21
CN1CCN(C(CNC(=O)c2ccccc2F)c2ccc3c(c2)OCO3)CC1 (stereo not drawn)
COc1ccc(CNC(=O)c2ccc3c(O)c(S(=O)(=O)c4ccccc4)c(=O)[nH]c3c2)cc1
CCC(=O)Nc1cccc(C(=O)OCc2cc(=O)n3nc(CC)sc3n2)c1
Cc1cccc(OCCSc2nc3ccc(NC(=O)COc4ccccc4C)cc3s2)c1
Cc1cccc(CSc2nc3ccncc3n2CC(=O)N(C)C2CCCCC2)c1
Cc1ccccc1CSc1nc(-c2ccccc2)nc2c1Cc1c(CO)cnc(C)c1O2
O=C(Nc1nc2c(s1)CCCC2)c1ccccc1F
COc1ccc(CNC(=O)CSc2n[nH]c(-c3ccc(F)cc3)n2)cc1
COc1ccc(CNS(=O)(=O)c2ccc(-c3cnc(C4CC4)o3)cc2)cc1
CCc1nc2ccc(C(=O)N3CCN(c4cc(Cl)ccc4C)CC3)cc2nc1CC
Cc1ccc(NC(=O)c2ccc(CN3CC(=O)N4CCCCC4C3=O)cc2)c(Cl)c1 (stereo not drawn)
COc1cccc(NC(=O)Nc2ccc3c(c2)N(C)C(=O)c2ccccc2S3)c1
COc1ccccc1-c1nnc(SCC(N)=O)o1
Cc1cccc(C(=O)Nc2ccc(S(=O)(=O)N3CCCCC3c3cccnc3)cc2)c1 (stereo not drawn)
CCc1ccc(NC(=O)c2sc3nc4c(cc3c2N)CN(CC)CC4)cc1
Cc1ccccc1NC(=O)CN1C(=O)C(C)(C)c2ccccc21
Cc1ccc(C(=O)Nc2ccc(OCc3cc(=O)n4c5c(sc4n3)CCCC5)cc2)cc1
COc1ccc(NC(=O)CSc2nccn2Cc2ccc3c(c2)OCO3)cc1
CCOC(=O)c1c(S(=O)(=O)N2CCC(C(=O)NCc3ccccc3OC)CC2)c(C)n(C)c1C
O=C(Nc1ccccc1Br)c1cc(CN2CCCC2)on1
COc1ccc(S(=O)(=O)NCc2cccn2Cc2cccc(C)c2)cc1Cl
Cc1cccc(Cn2c(=O)n(CCC(=O)NCCc3ccc(Cl)cc3)c(=O)c3sccc32)c1
Cc1noc2ncnc(NCc3ccccc3Cl)c12
CCOc1ccc(CCNC(=O)CN(c2ccc(C)cc2)S(=O)(=O)N(C)C)cc1OCC
COc1ccc(C)cc1NC(=O)CCc1c(C)nn(-c2ccc(N3CCOCC3)nn2)c1C
CCc1ccc(N2C(=O)CN(S(=O)(=O)CC)CC2(C)C(=O)NC2CCCCC2)cc1 (stereo not drawn)
Cc1ccc(Cc2nc3ccccc3nc2SCC(=O)Nc2cccc(C(F)(F)F)c2)cc1
Cc1ccc(-n2c(SCC(=O)c3ccccc3)nc3c([nH]c4ccccc43)c2=O)cc1
CC(=O)OC1=C(C(C)=O)N(Cc2ccccc2)S(=O)(=O)c2ccccc21
Brc1cccc(-c2nnn3c2nc(NC2CCCCC2)c2ccccc23)c1
Cc1cccc(N2CCN(C(=O)CCSCc3ccccc3F)CC2)c1C
COc1ccc(-c2c(C)nn3c(N4CCC(C(=O)NCCC(C)C)CC4)cc(C)nc23)cc1OC
Cc1cccc(NC(=O)Cn2c(=O)n(CCC(C)C)c(=O)c3cccnc32)c1
O=[N+]([O-])c1cc(-c2nc(-c3ccccc3)no2)ccc1NCc1ccco1
Cc1cc(NC(=O)c2ccc(-c3ccc(Cl)cc3)o2)cc(-c2nc3ncccc3o2)c1O
CCN(CC)c1ccc(NC(=O)Cn2nc3c(cc2=O)CCCC3)c(C)c1
Oc1c(C(c2ccccc2Cl)N2CCOCC2)sc2nc(-c3ccco3)nn12 (stereo not drawn)
